# Test results taken from PubChem BioAssay (NCI).
# This is part of a sample that, as a whole, favours compounds with a hit. Of some 79,000 tested, about 15% had one in any assay. A number with no mark means an inactive call. The source made the active and inactive calls. No stated cut-off is given here; in the data, active means growth inhibition above about 70%; inactive means the rest.
# Columns and labels:
# [1] = NCI Yeast Anticancer Drug Screen. Data for the rad50 strain (AID 155);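 further: 0% = growth of vehicle-only cultures of the same strain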; conditions: S. cerevisiae rad50 strain growth inhibition, hits give high values
# How it was run: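 A DNA repair-deficient yeast mutant serves as the test organism; compound-induced growth inhibition is calculated against vehicle-treated cells.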
# [2] = NCI Yeast Anticancer Drug Screen. Data for the mec2-1 strain (AID 157); conditions: S. cerevisiae mec2-1 strain, hits give high values
# How it was run: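 Vehicle-treated cultures served as reference for growth inhibition of compound-exposed mec2-1 yeast.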
# [3] = NCI Yeast Anticancer Drug Screen. Data for the sgs1 mgt1 strain (AID 161);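 further: 0% = growth of cultures given vehicle only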; conditions: S. cerevisiae sgs1 mgt1 strain, hits give high values
# How it was run: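 Test agents were incubated with a DNA-repair-mutant yeast strain. Growth was then read and compared against vehicle-treated controls.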
# [4] = NCI Yeast Anticancer Drug Screen. Data for the cln2 rad14 strain (AID 165);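 further: 0% = growth equal to vehicle treated cultures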; conditions: S. cerevisiae cln2 rad14 strain, hits give high values
# How it was run: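 Each compound was tested on cln2 rad14 yeast. Inhibition of growth was calculated against vehicle-exposed controls.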
# [5] = NCI Yeast Anticancer Drug Screen. Data for the bub3 strain (AID 167); conditions: S. cerevisiae bub3 mutant strain, hits give high values
# How it was run: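 Inhibition values come from growth of compound-treated mutant yeast normalised to vehicle-treated controls.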
# [6] = NCI Yeast Anticancer Drug Screen. Data for the mlh1 rad18 strain (AID 175); conditions: S. cerevisiae mlh1 rad18 strain growth inhibition, hits give high values
# How it was run: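 Vehicle-treated cultures served as the reference for growth inhibition in a yeast strain carrying DNA damage repair alterations exposed to each compound.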
# [7] = at 5.0 µM (retest, dose inferred, filed as 0.5)
# [8] = at 50.0 µM (retest, dose inferred, filed as 5.0)
SMILES,"growth inhibition [1, 7]","growth inhibition [1, 8]",growth inhibition ([1]; at 50.0 µM),"growth inhibition [2, 7] [%]","growth inhibition [2, 8]",growth inhibition ([2]; at 50.0 µM),"growth inhibition [3, 7] [%]","growth inhibition [3, 8]",growth inhibition ([3]; at 50.0 µM),"growth inhibition [4, 7]","growth inhibition [4, 8]",growth inhibition ([4]; at 50.0 µM),"growth inhibition [5, 7]","growth inhibition [5, 8]",growth inhibition ([5]; at 50.0 µM),"growth inhibition [6, 7]","growth inhibition [6, 8]",growth inhibition ([6]; at 50.0 µM)
CN1CCN(CC(=O)c2c(-c3ccccc3)[nH]c3ccccc23)CC1,68%,4%,33.2%,56,1%,15.8%,66,7%,9.45%,50%,21%,33.1%,58%,4%,-9.9%,80% (active),1%,8.15%
O=[N+]([O-])c1ccc(O)c(C=Nc2ccccc2)c1,-114%,31%,74.3% (active),-50,-21%,69.5%,-51,0%,64%,-57%,-6%,79.5% (active),-71%,-41%,54.6%,-96%,-16%,82.8% (active)
C[n+]1c(-c2ccc(/C=N/NC(=O)c3ccc(C(=O)N/N=C/c4ccc(-c5cn6ccccc6[n+]5C)cc4)nc3)cc2)cn2ccccc21,35%,99% (active),99.2% (active),14,99% (active),98.8% (active),35,99% (active),98.8% (active),34%,99% (active),99% (active),24%,99% (active),98.9% (active),50%,99% (active),99.1% (active)
O=[N+]([O-])c1ccccc1N=Nc1c(O)[nH]c2ccc(S(=O)(=O)O)cc12,73% (active),96% (active),97.7% (active),36,87% (active),97.8% (active),68,93% (active),95.9% (active),85% (active),94% (active),95.6% (active),87% (active),97% (active),97.8% (active),90% (active),98% (active),98.4% (active)
O=c1c2ccccc2c2ccccc2c(=O)n1-c1cc2c3ccccc3ccc2c2ccccc12,12%,16%,-16.2%,-11,9%,-12.8%,-4,9%,-2.4%,-11%,-10%,68.2%,-12%,-5%,-66.5%,5%,9%,37.8%
